# In PubChem BioAssay AID624301 (The Scripps Research Institute Molecular Screening Center, 2012):
# The source made the active and inactive calls.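 How the source made its calls: active means relative activity ratio in the reporter plus Dax-1 wells above 5 or under 0.1 at any tested dose; inactive means ratio stays between 0.1 and 5 at every dose.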
# Target: DAX1 (UniProt P51843)
# Test: DAX1 inhibitors in Gal4 CAT reporter cells – cell-based, CAT activity, absorbance, powder samples, DAX1 inhibitor project, dose response (AID 624301)
# Settings: HEK293 Gal4-DAX1 CAT reporter, ELISA absorbance; CAT reporter with DAX1, at 100 µM (top of the series)
# DAX1, sequence (P51843 whole entry, looked up, the tested form may be a part): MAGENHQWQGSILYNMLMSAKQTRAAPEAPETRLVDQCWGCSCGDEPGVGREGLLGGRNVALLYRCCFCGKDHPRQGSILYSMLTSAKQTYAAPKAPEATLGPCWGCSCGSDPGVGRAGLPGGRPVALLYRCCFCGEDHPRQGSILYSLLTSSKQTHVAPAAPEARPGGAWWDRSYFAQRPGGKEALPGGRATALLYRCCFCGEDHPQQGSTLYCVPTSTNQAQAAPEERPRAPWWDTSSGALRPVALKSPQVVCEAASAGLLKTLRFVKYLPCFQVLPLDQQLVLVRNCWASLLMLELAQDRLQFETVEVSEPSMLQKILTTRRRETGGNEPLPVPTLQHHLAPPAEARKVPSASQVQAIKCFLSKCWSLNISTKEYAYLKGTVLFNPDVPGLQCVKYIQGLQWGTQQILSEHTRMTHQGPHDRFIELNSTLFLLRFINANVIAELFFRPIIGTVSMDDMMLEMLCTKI
row,SMILES,outcome
1,Cn1c(=O)n(C)c2cc(C(=O)Nc3ccc4c(c3)OCCO4)ccc21,inactive
2,Cn1c(=O)n(C)c2cc(C(=O)Nc3ccc4c(c3)OCO4)ccc21,inactive
